# Assay results taken from publication PMC5540273 (PLoS ONE, 2017).
# How the values were obtained:
# Conditions in all cases: concentration: 1 μM, replicates: in singlicate; n = 1
# FGFR4 = test system: FGFR4
# FGR = test system: FGR
# FLT1 = test system: FLT1
# FLT3-autoinhibited = test system: FLT3-autoinhibited
# FLT3 = test system: FLT3
# FLT4 = test system: FLT4
# FRK = test system: FRK
# FYN = test system: FYN
# GAK = test system: GAK
# GCN2(Kin.Dom.2,S808G) = test system: T1, GCN2(Kin.Dom.2,S808G)
# T1 construct: gene EIF2AK4
# GRK1 = test system: GRK1
# GRK2 = test system: T2, GRK2
# T2 construct: gene ADRBK1
# GRK3 = test system: T3, GRK3
# T3 construct: gene ADRBK2
# GRK4 = test system: GRK4
# GRK7 = test system: GRK7
# GSK3A = test system: GSK3A
# GSK3B = test system: GSK3B
# HASPIN = test system: T4, HASPIN
# T4 construct: gene GSG2
# HCK = test system: HCK
# HIPK1 = test system: HIPK1
# 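Note: KINOMEscan kinase panel screen.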
Structure (SMILES),%Inh (FGFR4),%Inh (FGR),%Inh (FLT1),%Inh (FLT3-autoinhibited),%Inh (FLT3),%Inh (FLT4),%Inh (FRK),%Inh (FYN),%Inh (GAK),"%Inh (GCN2(Kin.Dom.2,S808G))",%Inh (GRK1),%Inh (GRK2),%Inh (GRK3),%Inh (GRK4),%Inh (GRK7),%Inh (GSK3A),%Inh (GSK3B),%Inh (HASPIN),%Inh (HCK),%Inh (HIPK1)
CNc1nccc(-c2c(-c3ccc(F)cc3)ncn2C2CCN(C)CC2)n1 [SB-222903],0%,0%,0%,0%,0%,0%,0%,0%,6%,3%,0%,90%,0%,0%,0%,3%,0%,6%,26%,10%
Nc1nc(-c2ccc3c(N)n[nH]c3c2)cc(N2CCCCC2)n1 [GSK2228768],0%,12%,24%,0%,0%,1%,0%,18%,0%,0%,0%,0%,30%,0%,0%,0%,0%,0%,0%,0%
Nc1nc(-c2cccnc2)c(-c2ccnc3ccccc23)s1 [GW684083],0%,24%,29%,0%,16%,0%,5%,12%,77%,24%,0%,1%,39%,8%,0%,11%,7%,83%,0%,11%
Cn1ccc2ncnc(Oc3ccc(NC(=O)Nc4cccnc4)c(Cl)c3)c21,0%,0%,2%,0%,0%,37%,0%,0%,0%,0%,13%,0%,0%,1%,14%,0%,3%,0%,8%,13%
Cn1cc(-c2ccc3c(c2)CCN3C(=O)Cc2cccc(C(F)(F)F)c2)c2c(N)ncnc21 [GSK2606414],0%,0%,31%,3%,28%,22%,0%,13%,3%,5%,5%,4%,0%,100%,0%,0%,0%,0%,0%,0%
O=C(Nc1ccccc1F)NC1CCN(c2ccnc(Nc3ccc(F)cc3)n2)C1 (centres unmarked) [GSK1379722],7%,9%,26%,0%,1%,14%,9%,0%,0%,4%,0%,0%,57%,0%,0%,0%,8%,0%,0%,0%
COC(=O)c1c(-c2ccccc2)c2cc(Cl)ccc2c(=O)n1Cc1ccc(S(C)(=O)=O)cc1,6%,0%,0%,2%,0%,8%,22%,0%,100%,0%,0%,0%,15%,12%,15%,0%,0%,27%,14%,14%
Cc1ccc(C)c(NC(=O)NCCNc2ccnc(Nc3ccc(F)cc3)n2)c1 [GSK1379878],0%,4%,24%,0%,0%,0%,0%,0%,0%,0%,0%,0%,17%,0%,0%,3%,0%,4%,0%,0%
O=C(Nc1n[nH]c2nc(-c3ccco3)c(Br)cc12)c1ccc(CN2CCCC2)cc1.O=C(O)[C@H](O)[C@@H](O)C(=O)O [SB-742352],0%,3%,34%,51%,95%,1%,0%,0%,0%,0%,6%,0%,0%,20%,0%,76%,15%,15%,26%,0%
CCc1nc(-c2cccc(N(C)S(=O)(=O)c3ccccc3)c2)c(-c2ccnc(Nc3ccc(N4CCN(C(C)=O)CC4)nc3)n2)s1 [GSK1645895],0%,73%,24%,18%,0%,14%,0%,40%,85%,4%,0%,0%,0%,0%,0%,11%,20%,0%,0%,1%
